In PubChem BioAssay AID720551 (National Center for Advancing Translational Sciences (NCATS), 2013) one finds activity change data, which are given here for 56 compounds.

Each structure is given as a SMILES string. The whole screen tested about 340,000 compounds, of which about 1,300 (0.38%) were called active. The list comes from a sample in which actives are over-represented; it also holds similar structures and randomly drawn compounds. A number with no mark means an inactive call.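 How the source made its calls: active means maximum activity change below -70%; inconclusive means maximum activity change between -70% and -50%; inactive means maximum activity change above -50%.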
On the % scale 0 is the no-effect control and ±100 the full control effect.

Voltage-gated inwardly rectifying potassium channel KCNH2 (Homo sapiens), sequence (Q12809 whole entry, looked up): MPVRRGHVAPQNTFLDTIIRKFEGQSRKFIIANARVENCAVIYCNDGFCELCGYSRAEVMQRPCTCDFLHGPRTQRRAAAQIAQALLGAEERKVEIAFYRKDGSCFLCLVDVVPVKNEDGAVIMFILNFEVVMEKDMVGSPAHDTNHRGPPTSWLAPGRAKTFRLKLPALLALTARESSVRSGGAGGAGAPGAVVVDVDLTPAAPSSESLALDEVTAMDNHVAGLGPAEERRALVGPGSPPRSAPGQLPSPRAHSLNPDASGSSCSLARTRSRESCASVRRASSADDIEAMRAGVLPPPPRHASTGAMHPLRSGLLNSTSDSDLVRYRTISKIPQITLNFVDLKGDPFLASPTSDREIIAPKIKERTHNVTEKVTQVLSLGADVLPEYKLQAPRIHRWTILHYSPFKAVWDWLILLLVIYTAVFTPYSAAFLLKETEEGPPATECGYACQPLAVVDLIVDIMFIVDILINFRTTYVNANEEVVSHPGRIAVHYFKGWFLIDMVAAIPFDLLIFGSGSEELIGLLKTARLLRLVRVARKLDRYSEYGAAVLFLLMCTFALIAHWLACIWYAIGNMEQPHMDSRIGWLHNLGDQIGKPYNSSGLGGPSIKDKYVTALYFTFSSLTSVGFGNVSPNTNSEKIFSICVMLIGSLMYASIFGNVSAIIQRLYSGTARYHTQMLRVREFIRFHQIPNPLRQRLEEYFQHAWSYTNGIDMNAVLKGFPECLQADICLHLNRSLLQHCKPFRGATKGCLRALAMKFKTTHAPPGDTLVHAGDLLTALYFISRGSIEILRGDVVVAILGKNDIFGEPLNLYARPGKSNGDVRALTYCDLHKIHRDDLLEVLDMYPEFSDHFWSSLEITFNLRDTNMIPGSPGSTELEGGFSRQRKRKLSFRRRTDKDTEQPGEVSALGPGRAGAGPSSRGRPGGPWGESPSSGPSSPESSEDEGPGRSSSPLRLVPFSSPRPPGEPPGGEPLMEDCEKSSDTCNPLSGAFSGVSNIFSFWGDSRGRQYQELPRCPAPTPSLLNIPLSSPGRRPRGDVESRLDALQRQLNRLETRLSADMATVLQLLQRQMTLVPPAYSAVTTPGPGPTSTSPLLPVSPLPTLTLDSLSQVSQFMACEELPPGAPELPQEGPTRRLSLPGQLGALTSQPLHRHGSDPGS

The test concerns the target Voltage-gated inwardly rectifying potassium channel KCNH2 (Homo sapiens) (UniProt Q12809). Nature of the test: qHTS for Inhibitors of KCHN2 3.1: Wildtype qHTS. Particulars: U2OS, BacMam KCNH2, thallium flux FluxOr; at 1.84 µM; hits give low values. Put shortly:
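U2OS cells were transduced with wild-type KCNH2 virus (2.03 x 10^8 / mL) for 4 h at room temperature, then cultured overnight at 37 C. Thallium flux was read with FluxOr dye. Rate constants were normalized to DMSO controls.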
(In general: Quantitative high-throughput screening tests each substance at several concentrations.)
With `C=CCNC(=S)N1CCc2[nH]c3ccccc3c2C1`, the activity change is 1.48%.
The figure for `CCOc1ccc(S(=O)(=O)NCCC(=O)NNC(=O)c2ccc(F)cc2)cc1` is -9.08%; for `Cc1ccccc1SCC(=O)OCC(=O)N1CC(=O)Nc2ccccc21` it is 7.23%.
The figure for `COc1ccc(CN2CCN(Cc3ccc(OC)c(OC)c3OC)CC2)cc1` is 38.9%.
As for `CCN1CCCC1CNc1ncnc2c1[nH]c1ccc(F)cc12` (stereo unspecified), the figure is -81.9% (active); as for `COC(=O)N(C)C[C@@H]1OCc2cnnn2CCCC(=O)N([C@@H](C)CO)C[C@@H]1C`, 1.19%; as for `COc1ccc(NC(=O)C[C@H]2C(=O)N(CCc3ccccc3)C[C@@H]2C)cc1`, -25.6%.
As for `CCc1ccc(NC(=O)CN2CCC(C(=O)c3ccc(OC)cc3)CC2)cc1`, the activity change was 1.48%.
With `Cc1ccc(S(=O)(=O)N2C[C@H]3C(=O)C[C@@H](c4cccc5ccccc45)N(S(=O)(=O)c4ccc(C)cc4)[C@H]3C[C@H]2c2ccc(Cl)cc2)cc1`, the activity change is 5.59%.
The figure for `C[C@H](CO)N1C[C@H](C)[C@@H](CN(C)S(=O)(=O)c2ccc(Oc3ccccc3)cc2)OCc2cn(nn2)CCCC1=O` is 10.5%; for `CC(C)N=C1CCCC1C(=S)SSC(=S)C1CCCC1=NC(C)C` (stereo unspecified) it is -26.8%.
As for `CCC(CC)C(=O)Nc1ccc(S(=O)(=O)Nc2nccs2)cc1`, the figure is 0.976%; as for `COc1ccc(-c2ccc(CN3C(CC(C)C)C(=O)N(Cc4cn(CC5CCCCC5)nn4)CCS3(=O)=O)cc2)cn1` (stereo unspecified), 16.3%.
Take `CCCOc1cccc(C(=O)NCCCNC(=O)c2cccnc2)c1`: the activity change was -0.846%.
As for `CCC(c1nnnn1C1CCCC1)N(Cc1cccs1)Cc1cc2cccc(C)c2[nH]c1=O` (stereo unspecified), the activity change is -3.98%.
The figure for `O=C(c1ccc(Cl)cc1)c1ccc(OCC(O)CN2CCCCC2)cc1` (stereo unspecified) is 42.5%; for `CC1(C)CC(=O)C=C(c2ccccc2CO)C1=O` it is 2.31%.
As for `O=C1OCCC1=COCCCCOC=C1CCOC1=O`, the figure is 0.218%; as for `CCOC(=O)c1cnn2c(SC)ncnc12`, 9.2%; as for `CCOc1ccc(NC(=O)CN2CCN(CC(=O)Nc3ccc(OC)cc3)CC2)cc1`, -141% (active).
With `Cc1cc(NC(=O)c2ccco2)c(=O)n(Cc2c(F)cccc2Cl)c1`, the activity change was -11.4%.
As for `CN(C)CCNC(=O)/C(=C/c1cccc([N+](=O)[O-])c1)NC(=O)c1ccccc1`, the figure is -79.1% (active); as for `Cc1ccc(C(C)C)cc1OCC(=O)Nc1ccccc1N1CCCC1`, -18.3%.
Consider `COc1cc(-c2nnc(NC(=O)CS(=O)(=O)c3ccc(Cl)cc3)o2)cc(OC)c1OC`, for which the activity change was -3.22%.
The figure for `O=Cc1cn(CCOc2ccc(F)cc2)c2ccccc12` is -0.818%; for `CC(Sc1nnc(CNC(=O)c2ccccc2F)n1C)C(=O)Nc1nccs1` (stereo unspecified) it is -161% (active); for `Cc1c(C(=O)NNC(=O)c2ccncc2)oc2ccccc12` it is -13.1%.
The figure for `Cc1cc(C)c(S(=O)(=O)NCCCN2CCOCC2)cc1Br` is 12.5%; for `O=C(NCc1nnnn1-c1ccc(Cl)cc1)c1ccc([N+](=O)[O-])o1` it is 7.93%.
For the compound `COc1ccc2c(Cl)c(C(=O)NCc3ccco3)sc2c1`, the activity change is -70.1% (active).
As for `O=C(CCN1C(=O)c2ccccc2C1=O)Nc1cccc(F)c1`, the figure is 5.88%; as for `C[C@H](CO)N1C[C@H](C)[C@@H](CN(C)C(=O)c2cnccn2)Oc2ncc(Br)cc2C1=O`, -7.83%.
For the compound `CC1CN(C(=O)CCC(=O)NC2CCN(Cc3ccccc3)CC2)c2ccccc2O1` (stereo unspecified), the activity change was 16.1%.
The figure for `CCCS(=O)(=O)N1CCC(CCOc2ccccc2)(C(=O)OCC)CC1` is 9.17%.
Consider `CCN(CC)C(=O)C1=C(C)N(Cc2ccc(F)cc2)C(=O)C(CC(=O)NCc2cccc3ccccc23)C1` (stereo unspecified), for which the activity change was 6.51%.
As for `Cc1cc(OCC(=O)Nc2nccs2)c2c(C)c(C)c(=O)oc2c1`, the figure is -4.04%; as for `O=C(CN1CCN(C(=O)c2ccco2)CC1)Nc1ccc2c(c1)OCO2`, -4.79%.
As for `COCCn1c(SCC(=O)Nc2ccc(F)cc2F)nc2c(c1=O)SCC2`, the figure is -2.69%.
On to `O=C(CN1CCN(C/C=C/c2ccccc2)CC1)Nc1ccc(F)cc1F`, for which the activity change was -155% (active).
Turning to `N#CC1(Nc2ccc3c4c(cccc24)CC3)CCCCC1`, the activity change is -12.6%.
The figure for `CC1(C)CN(CCc2ccccc2)C(=O)[C@H]1CC(=O)Nc1ccc(Br)cc1` is -7.47%; for `O=C1[C@H]2[C@@H](c3ccc(C(F)(F)F)cc3)N[C@]3(CCCN(Cc4ccc(Cl)cc4)C3=O)[C@H]2C(=O)N1Cc1ccccc1` it is -9.13%; for `Cc1cccc(C(=O)C(O)(c2ccccc2)C2CCCCC2=O)c1` (stereo unspecified) it is 8.63%.
As for `Cc1ccc(S(=O)(=O)N(C)C)cc1NC(=O)/C=C/c1cccs1`, the figure is -0.908%; as for `O=C(CCCN1CCc2[nH]c3ccc(F)cc3c2C1)c1ccc(F)cc1`, -94.7% (active).
Regarding `COc1ccc([C@H]2N[C@]3(CCCN(CC4CCCCC4)C3=O)[C@H]3C(=O)N(C)C(=O)[C@@H]23)cc1`, the activity change was 14.1%.
As for `CC1=C(N2CCN(c3ncccn3)CC2)CCC1=O`, the figure is 2.31%.
The figure for `CCOCCCN(C)C1CCN(C(=O)c2oc3ccccc3c2NC(=O)COc2cccc(C)c2)CC1` is -82.2% (active); for `CCOC(=O)C1(CCOc2ccccc2)CCN(Cc2cc(OC)cc(OC)c2)CC1` it is -109% (active); for `C[C@H]1CN([C@@H](C)CO)C(=O)CCCn2cc(nn2)CO[C@@H]1CN(C)S(=O)(=O)c1cccc(C#N)c1` it is -15.1%.
The figure for `CC(CN1CCC(n2nccc2NC(=O)C2CCCC2)CC1)c1ccccc1` (stereo unspecified) is 15.8%.
For `COc1cc(C)c(CN2CCN(C(=O)CCC(=O)c3ccc(C)s3)CC2)cc1OC`, the activity change was 1.74%.
Take `CCOc1ccc(C2c3[nH]c4ccccc4c3CCN2Cc2cn(CC)nc2C)cc1` (stereo unspecified): the activity change was 23.4%.
Consider `Cc1ccc(OCC(=O)Nc2ccccc2C(=O)NC2CC2)cc1`, for which the activity change is 36.5%.
The figure for `COc1ccc(CC(NC(C)=O)C(=O)NC2CCN(C(=O)Nc3ccc(C#N)cc3)CC2)cc1OC` (stereo unspecified) is 6.09%.
For `O=C(c1ccccc1)c1cc(-c2ccccn2)c(N2CCOCC2)s1`, the activity change is -186% (active).
